Screening results (PubChem BioAssay)
The list is not random: actives were taken first. Their share in the collection is about 1.2%.
S-ASM inh = Inhibitors of Secretory Acid Sphingomyelinase (S-ASM): qHTS; placental ASM, HMU-PC fluorogenic substrate, 60 min; Potency, µM (titrated, usually from 57.5 µM), inactives show at the highest dose activity change, negative = inhibition, most hits filed as inhibitors; actives 0.006% (n = 340,000); AID 504937, 2011; note: potency is the fitted concentration of half-maximal effect
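qHTS format. ASM enzyme prepared from human placenta hydrolyses the fluorogenic substrate HMU-PC0 (9 uM final) over 60 min at 37 °C after a 10 min compound preincubation.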
KCNH2 WT inh = qHTS for Inhibitors of KCHN2 3.1: Wildtype qHTS. actives 0.37% (n = 340,000). activity change, % at 1.84 µM. Voltage-gated inwardly rectifying potassium channel KCNH2 (Homo sapiens), Q12809. U2OS, BacMam KCNH2, thallium flux FluxOr; active compounds read low;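 active = maximum activity change below -70%; inconclusive = maximum activity change between -70% and -50%; inactive = maximum activity change above -50%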; note: % is set by controls: 0 for no effect and ±100 for the full control effect
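U2OS cells were transduced with wild-type KCNH2 virus (2.03 x 10^8 / mL) for 4 h at room temperature, then cultured overnight at 37 C. Thallium flux was read with FluxOr dye. Rate constants were normalized to DMSO controls.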
IDH1 R132H inh = qHTS for Inhibitors of mutant isocitrate dehydrogenase 1 (IDH1): qHTS. IDH1-R132H enzyme, NADPH consumption, diaphorase/resazurin fluorescence. Potency, µM (series often up to 76.6 µM), for inactives: top-dose activity change, negative = inhibition, hits mostly inhibitors. AID 602179, 2012. actives 0.093% (n = 390,000); note: potency is the fitted concentration of half-maximal effect; % is set by controls: 0 for no effect and ±100 for the full control effect; nearly all actives have a fitted effect of over 65% in size
Target sequence (O75874 whole entry R132H, stated change not applied): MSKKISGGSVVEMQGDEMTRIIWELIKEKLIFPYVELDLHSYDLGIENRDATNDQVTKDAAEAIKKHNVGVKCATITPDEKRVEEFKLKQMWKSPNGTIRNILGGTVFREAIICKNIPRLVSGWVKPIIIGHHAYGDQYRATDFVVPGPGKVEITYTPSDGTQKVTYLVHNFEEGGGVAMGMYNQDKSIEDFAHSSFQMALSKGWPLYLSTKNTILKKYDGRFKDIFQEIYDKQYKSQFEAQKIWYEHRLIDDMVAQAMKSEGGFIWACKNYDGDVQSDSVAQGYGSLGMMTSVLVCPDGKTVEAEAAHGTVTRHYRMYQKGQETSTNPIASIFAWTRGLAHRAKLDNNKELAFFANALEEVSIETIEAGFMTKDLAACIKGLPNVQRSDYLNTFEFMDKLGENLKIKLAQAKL
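IDH1-R132H (0.5 ug/mL dispensed) in pH 7.5 Tris buffer was preincubated 30 min with compound, then given a substrate mix of 0.016 mM NADPH and 2 mM alpha-KG for 80 min at room temperature; remaining NADPH was read by diaphorase/resazurin fluorescence.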
Apoferritin bind = qHTS Assay for Identification of Novel General Anesthetics. Potency, µM (doses to about 77.5 µM), for inactives: at the top dose activity change, negative = displacement, hits mostly inhibitors. Ferritin light chain (Equus caballus), P02791. actives 0.074% (n = 350,000). apoferritin/1-aminoanthracene competitive binding, fluorescence; note: potency is the fitted concentration of half-maximal effect; % is set by controls: 0 for no effect and ±100 for the full control effect; nearly all actives have a fitted effect of over 20% in size
Target sequence (P02791 2-175 limits assumed): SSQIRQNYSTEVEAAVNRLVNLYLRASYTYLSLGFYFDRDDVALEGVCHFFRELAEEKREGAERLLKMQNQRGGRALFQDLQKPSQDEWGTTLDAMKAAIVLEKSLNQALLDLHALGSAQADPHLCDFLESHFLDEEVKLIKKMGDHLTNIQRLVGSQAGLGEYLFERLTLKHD
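Read-out: endpoint 1-AMA fluorescence, excitation 380 nm and emission 535 nm, after compounds sit 10 min at room temperature with 10 uM horse-spleen apoferritin in 50% saturated 1-AMA/PBS. Values come from four-parameter Hill fits.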
KCNH2 3.1 block = qHTS for Inhibitors of KCHN2 3.1: Mutant qHTS; U2OS KCNH2 3.1, thallium flux FluxOr; active compounds read low; AID 720553, 2013; actives 0.95% (n = 340,000); activity change, % (tested at about 1.8 µM);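 active = maximum activity change below -70%; inconclusive = maximum activity change from -70% to -50%; inactive = maximum activity change above -50%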;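 note: thallium influx rate constant from kinetic fluorescence after stimulation buffer; % is set by controls: 0 for no effect and ±100 for the full control effect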
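Normalized rate constant (relative to positive and negative DMSO controls) derived from a 2 min kinetic fluorescence read after stimulation; U2OS cells expressing the 3.1 isoform via virus at 1.77 x 10^8 /mL.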
* marks the source's active call; other numbers are inactive results; i = inactive; ? = inconclusive; / = no result given; + = active, no number; [ ] = remark or other dose. Unless noted, calls come from the whole dose curve; as a rule, active = well fitted inhibition curve with a large enough effect; inconclusive = small, poorly fitted or top-dose-only effect; inactive = no such curve, though single readings can be large or run the other way.

SMILES | S-ASM inh | KCNH2 WT inh | IDH1 R132H inh | Apoferritin bind | KCNH2 3.1 block
CCc1ccccc1NC(=O)c1cnc(N2CCCCC2)c2ccccc12 | / | / | 10% | 44% | /
CCCN1CCC(=O)N(C(CSc2ccc(OC)cc2)CC(C)C)CC1 (centres undefined) | / | / | / | -4% | /
O=C(O)C(Cc1ccc2c(c1)oc1ccccc12)NCP(=O)(O)O (centres undefined) | / | / | / | 85% | /
O=C1CC(c2ccc(Cl)cc2)Sc2nc(-c3ccc(F)cc3)nn21 (centres undefined) | / | / | -4% | -4% | /
O=[N+]([O-])c1ccc(C(O)CN2CCN(Cc3ccccc3)CC2)cc1 (centres undefined) | 7% | -16 | 1% | -4% | -70*
CC(c1nnnn1C(C)(C)C)N(Cc1cccnc1)Cc1ccccc1Cl (centres undefined) | -2% | -11 | -2% | -22% | 1
CCCN1CCC(N(CCc2ccccc2)Cc2ccccc2)CC1 | 4% | -20 | -2% | -7% | -75*
COc1ccc(NC(=O)CN(C)S(=O)(=O)c2ccc(C)cc2)c([N+](=O)[O-])c1 | 5% | -122* | 1% | 5% | -2
Cc1cc(C)cc(N(CC(=O)Nc2ccc(Br)cc2)S(=O)(=O)c2c(C)[nH]c(=O)[nH]c2=O)c1 | -1% | -24 | -1% | -17% | -109*
CC1(C)CC(=O)C=C(c2cccc(OC(=O)c3ccc(-c4ccccc4)cc3)c2)C1=O | / | -142* | -9% | / | -156*
O=C1c2[nH]nc(-c3ccccc3O)c2C(c2ccccc2F)N1Cc1ccco1 (centres undefined) | -21% | -7 | -14% | -10% | -14
COC(=O)c1c(O)cc(C(C)(C)C)n(-c2ccc(F)cc2)c1=O | 10% | -116* | 2% | 4% | -216*
COC(=O)c1[nH]c2cc(OC)ccc2c1NC(=O)CCN1CCN(c2ccccc2)CC1 | 0% | 12 | -9% | -10% | -44
Cn1cc(CN2CCC(n3nccc3NC(=O)CCc3ccccc3)CC2)cn1 | 1% | -2 | 0% | -12% | -10
Cc1cc(C)c(C)c(C(=O)C2OC(=O)C(C)(C)C(=O)C2(C)C)c1C (centres undefined) | 1% | 0 | -1% | -23% | -16
COc1ccc(CC2(CO)CCN(Cc3nc(C(C)C)cs3)CC2)cc1 | -3% | 3 | -5% | -13% | 2
Cc1ccc(S(=O)(=O)O/N=C2\CCCc3ccccc32)cc1 | 3% | 0 | 9% | -16% | -19
Cc1ccc(CNc2nc3ccc(Cl)cc3n3nnnc23)cc1 | / | / | 0% | -1% | /
O=C(Nc1ccnn1C1CCN(Cc2ccc(OC(F)F)cc2)CC1)C1CCCC1 | -2% | -102* | -3% | -21% | -83*
Cc1ccc(C(OCC(O)CNCc2ccc(F)cc2)c2ccccc2)cc1 (centres undefined) | -12% | -79* | 7% | 8% | -106*
CC1(C)C(=O)OC(C(=O)c2ccc(C(C)(C)C)cc2)C(C)(C)C1=O (centres undefined) | -9% | 14 | 5% | 20µM* | 2
O=C1NC[C@H](Cc2ccccc2)N(CC2CCN(CCc3ccc(-c4ccccc4)cc3)CC2)C1=O | -1% | -43 | -2% | / | -93*
NC(C(=O)O)(c1ccc(P(=O)(O)O)cc1)C1CC1 (centres undefined) | / | / | / | 18% | /
CC1CCc2c(sc3nn[nH]c(=O)c23)C1 (centres undefined) | 0% | -23 | 3% | 25µM* | 0
O=C(NN=C1CCCC1)c1ccc([N+](=O)[O-])cc1 | 5% | -222* | 0% | -1% | 0
SMILES | S-ASM inh | KCNH2 WT inh | IDH1 R132H inh | Apoferritin bind | KCNH2 3.1 block
O=C(O)CC(c1ccccc1)N1C(=O)c2ccccc2C1=O (centres undefined) | -1% | -1 | -4% | / | -76*
CCc1ccc(NC(=O)CC2C(=O)N(c3ccc(Cl)cc3)C(=O)N2Cc2cccs2)cc1 (centres undefined) | / | / | -13% | 2% | /
COc1ccc(NC(=O)c2c(NCc3ccc(C)o3)sc3c2CCCCC3)c(OC)c1 | / | / | 20% | -16% | /
CCOc1ccc(C(=O)NCCc2csc(-c3ccc(C(F)(F)F)cc3)n2)cc1OCC | / | / | -6% | -12% | /
O=C(O)[C@@H](O)[C@@H](O)[C@@H](O[C@H]1O[C@@H](CO)[C@@H](O)[C@@H](O)[C@@H]1O)[C@@H](O)CO | / | / | / | -9%[29.3 µM] | /
COC(=O)c1ccccc1NC(=O)c1cn2c3c(ccc(Cl)c3c1=O)OC(C)C2 (centres undefined) | / | / | -18% | -4% | /
COc1ccc(OC(C)C(=O)Nc2cccc(OC)c2)cc1 (centres undefined) | 3% | 1 | 6% | 3% | -15
COC(=O)C(C)NC(=O)N1CCN(c2nnc(C)c3c(C)n(-c4ccc(Cl)cc4)nc23)CC1 (centres undefined) | / | / | / | -7% | /
Cc1ccc(CN(C)S(=O)(=O)c2c(C)noc2/C=C/N(C)C)cc1 | 3% | -8 | -3% | -15% | -15
CN(CCC(=O)Nc1ccc(Cl)cc1)Cc1ccccc1 | -1% | 28 | -4% | -10% | -76*
COc1ccccc1C(=O)Nc1ccnn1C1CCN(C/C=C/c2ccc(F)cc2)CC1 | -3% | -123* | 1% | ? | -104*
CCOC(=O)Cn1c(=O)c(-c2cc(Br)ccc2N)nc2ccccc21 | -1% | -242* | 0% | 3% | -40
Cc1ccc(-n2cc(CNCCN3CCOC3=O)c(-c3ccc(F)cc3)n2)cc1 | -1% | 9 | 9% | -10% | -9
O=C(Nc1cccc(O)c1)c1ccc([N+](=O)[O-])cc1Cl | 2% | -5 | -4% | -8% | -10
CCCOc1ccc(CCc2n[nH]c(=S)n2-c2ccccc2)cc1 | -1% | -3 | 3% | -10% | -74*
COc1ccc(CNCCC(c2ccc(F)cc2)c2ccc(OC)cc2)cc1 (centres undefined) | -6% | -133* | 0% | -17% | -87*
O=C(c1cc(=O)[nH]c2ccccc12)N1CCN(S(=O)(=O)c2ccc3ccccc3c2)CC1 | -6% | 1 | 7% | -19% | 2
COc1ccc(-c2nc3ccccc3n2Cc2ccc(C)cc2)cc1 | -23% | -122* | 5% | 8% | /
CCCn1ccc2c(OCC(=O)NCc3ccccc3Cl)cccc2c1=O | / | / | 8% | 285% | /
CN1CCN(c2ccc(NC(=O)c3ccc(-c4ccc(Cl)cc4)o3)cc2)CC1 | ? | 16 | -20% | -15% | -95*
Cc1nc(-c2nc(-c3c(C(=O)NNC(=O)Nc4ccccc4)noc3C)cs2)cs1 | -4% | -77* | -4% | -7% | -94*
